Values joined by “and” are separate entries in the source; they are usually repeats but may differ in a detail not shown here. Equal values may be shown once. Inconclusive results are not listed. Active and inactive are the calls of the source. Unless noted, calls follow the shape of the full dose curve.
What was measured:
[1] = Nuclear factor erythroid 2-related factor 2/antioxidant responsive element (Nrf2/ARE) small molecule agonists: luciferase reporter gene qHTS assay in human keratinocytes (AID 1919969); also: nearly all actives have a fitted effect of over 35% in size; also: potency is read from the fitted curve at half-maximal effect
[2] = biological target: Gonadotropin-releasing hormone receptor (Homo sapiens) (UniProt P30968); assay: Human gonadotropin-releasing hormone receptor (GnRHR) small molecule agonists, calcium flux assay in GnRHR-HEK293 cells (AID 1920063); also: nearly all actives have a fitted effect of over 35% in size
How it was run: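 Stable human GnRHR HEK293 line. 18 h plating, then calcium dye for 1 h at 37 C. Agonist-mode compound addition from DMSO stocks; fluorescence monitored 3 min.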

[3] = biological target: KiSS-1 receptor (Homo sapiens) (UniProt Q969F8); assay: Human kisspeptin (KISS1R) small molecule agonists, calcium flux assay in KISS1R-HEK293 cells (AID 1920064; active = well fitted activation curve with a large enough effect in the repeat runs)
How it was run: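 After overnight (18 h) culture at 37 C/5% CO2, human KISS1R-HEK293 cells received calcium dye for 1 h, then test compound; emission at 540 nm (excitation 480 nm) was tracked for 3 min.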

[4] = G protein-coupled receptor (GPCR) small molecule agonists, calcium flux assay: HEK293 wild type cell line counter screen (AID 1920065)
How it was run: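 Following 18 h incubation at 37 C/5% CO2, plates got calcium dye for 1 h; compounds, ATP or DMSO were then pinned in and fluorescence followed kinetically (480/540 nm).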

[5] = p53 small molecule agonists, cell-based qHTS assay with human liver microsomes (AID 1963577);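 also: p53 response element beta-lactamase reporter cells with liver microsomes plus NADPH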
How it was run: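 In this qHTS, p53 response-element beta-lactamase cells receive test compound together with a microsome/NADPH activating system (0.5 mg/mL final each) and are incubated 16 h at 37 C before LiveBLAzer fluorescence detection.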

[6] = p53 small molecule agonists, cell-based qHTS assay with human liver microsomes: qHTS cell viability counter screen (AID 1963579); also: nearly all actives have a fitted effect of over 45% in size
How it was run: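 Metabolically activated exposure: compounds, human liver microsomes and NADPH (0.5 mg/mL final apiece) were added to p53RE-bla cells seeded 5 h earlier, left 16 h at 37 C, and then assessed for viability by CellTiter-Glo luminescence.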

[7] = p53 small molecule agonists, cell-based qHTS assay: qHTS cell viability counter screen (AID 1963581); also: nearly all actives have a fitted effect of over 45% in size; also: potency is read from the fitted curve at half-maximal effect
How it was run: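 qHTS counter screen: 16 h compound exposure at 37 C of p53RE-bla HCT-116 cells (4,000 per well, seeded 5 h prior), cell viability by ATP luminescence.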

[8] = cAMP Responsive Elements (CRE) small molecule agonists, cell-based qHTS assay (AID 1963590)
How it was run: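 Test agents in DMSO were incubated 3 h at 37 C/5% CO2 with CRE-bla HEK 293T cells seeded 18 h earlier; LiveBLAzer B/G FRET substrate was added and read after 2 h at room temperature.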

[9] = cAMP Responsive Elements (CRE) small molecule antagonists, cell-based qHTS assay (AID 1963591; active = well fitted inhibition curve with a large enough effect in the signal ratio in the repeat runs, not every such curve was filed as active; the % refers to the signal ratio)
How it was run: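 Reporter line CRE-bla HEK 293T in dialyzed-FBS DMEM; cells preincubated 18 h, treated 3 h with compound plus NKH477 (0.25 uM final); LiveBLAzer FRET, 2 h RT.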

[10] = biological target: Beta-2 adrenergic receptor (Homo sapiens) (UniProt P07550); assay: Adrenergic beta2 receptor (ADRB2) small molecule antagonists, cell-based qHTS assay (AID 1963592); also: series mostly up to about 92 µM; nearly all actives have a fitted effect of over 50% in size
How it was run: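 Assay format: CHO-ADRB2 cells, 18-20hr seeding at 37C/5% CO2, then compound plus 1nM isoproterenol agonist mix for 0.5hr RT. Homogeneous time-resolved fluorescence cAMP detection after 1hr, expressed as 665/615 nm ratio.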

[11] = biological target: Beta-2 adrenergic receptor (Homo sapiens) (UniProt P07550); assay: Adrenergic beta2 receptor (ADRB2) small molecule agonists, cell-based qHTS assay (AID 1963593);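 also: CHO cells stably overexpressing human ADRB2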
How it was run: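 CHO cells stably over-expressing ADRB2 were plated overnight at 37C, then dosed with compounds plus a stimulation mix containing 100uM IBMX and 25uM Ro-20-1724 for 0.5hr at room temperature. cAMP was measured by HTRF competition, 1hr.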

[12] = biological target: D(2) dopamine receptor (Homo sapiens) (UniProt P14416); assay: Dopamine D2 receptor (DRD2) small molecule agonists, cell-based qHTS assay (AID 1963594); also: nearly all actives have a fitted effect of over 35% in size
How it was run: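 HEK293 cells stably expressing human DRD2, pre-treated with PDE inhibitor Ro20-1724 (0.1 mM final) and compound 10 min at room temperature, then stimulated with NKH477 (200nM […]) for 30 min. cAMP read by HTRF (665/620 nm).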

[13] = biological target: D(2) dopamine receptor (Homo sapiens) (UniProt P14416); assay: Dopamine D2 receptor (DRD2) small molecule antagonists, cell-based qHTS assay (AID 1963595; active = well fitted inhibition curve with a large enough effect in the signal ratio in the repeat runs, with a control signal flat; the % refers to the signal ratio)
How it was run: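 Human DRD2 antagonist qHTS measuring cAMP by HTRF. The cells are exposed to compound for 10 min, then to NKH477 (200 nM) and quinpirole (12 nM) for 30 min at RT, with Ro20-1724 (0.1 mM) present throughout.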

[14] = p53 small molecule agonists, cell-based qHTS assay (AID 1963582; active = well fitted activation curve with a large enough effect in the signal ratio in the repeat runs, not every such curve was filed as active; the % refers to the signal ratio)
How it was run: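 Measured: fluorescence from cleaved LiveBLAzer substrate. System: p53RE-bla cells, 16 h compound treatment at 37 C, 2 h substrate step at room temperature.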

[15] = biological target: 5-hydroxytryptamine receptor 2A (Homo sapiens) (UniProt P28223); assay: 5-hydroxytryptamine receptor 2A (HTR2A) small molecule antagonists, cell-based qHTS assay (AID 1963586); also: nearly all actives have a fitted effect of over 45% in size; also: potency is read from the fitted curve at half-maximal effect
How it was run: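 CHO cells stably expressing human HTR2A were plated for 18 h at 37 C, then loaded with calcium dye for 1 h. Compounds were preincubated 5 min at room temperature before DOI (4 nM solution) was added. Kinetic fluorescence was read for 3 min.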

[16] = biological target: 5-hydroxytryptamine receptor 2A (Homo sapiens) (UniProt P28223); assay: 5-hydroxytryptamine receptor 2A (HTR2A) small molecule agonists, cell-based qHTS assay (AID 1963587); also: nearly all actives have a fitted effect of over 30% in size
How it was run: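 CHO cells stably expressing human HTR2A, plated 18 h, loaded with calcium dye 1 h at 37 C. Agonist mode: compounds added and intracellular calcium fluorescence recorded kinetically for 2 min at 1 sec intervals.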

[17] = biological target: Muscarinic acetylcholine receptor M1 (Homo sapiens) (UniProt P11229); assay: Cholinergic receptor muscarinic 1 (CHRM1) small molecule antagonists, cell-based qHTS assay (AID 1963588); also: nearly all actives have a fitted effect of over 40% in size
How it was run: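 Compounds were tested at 15 concentrations in three independent runs. Dye-loaded CHRM1-CHO cells were exposed 5 min at room temperature before stimulation by acetylcholine added at 50nM. Intracellular calcium was read kinetically on FDSS for 3 min.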

[18] = biological target: Muscarinic acetylcholine receptor M1 (Homo sapiens) (UniProt P11229); assay: Cholinergic receptor muscarinic 1 (CHRM1) small molecule agonists, cell-based qHTS assay (AID 1963589); also: nearly all actives have a fitted effect of over 35% in size
How it was run: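 Kinetic fluorescence (1 s intervals) of calcium-sensitive dye in human M1 CHO cells after compound addition; cells pre-incubated 18 h at 37 C/5% CO2 and dye-loaded 1 h.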

[19] = p53 small molecule agonists, cell-based qHTS assay with rat liver microsomes (AID 1963578)
How it was run: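 Agonist mode in p53RE-bla reporter cells, with compounds co-incubated 16 h at 37 C alongside 0.5 mg/mL rat liver microsomes and 0.5 mg/mL NADPH (final), followed by a 2 h LiveBLAzer detection step.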

[20] = p53 small molecule agonists, cell-based qHTS assay with rat liver microsomes: qHTS cell viability counter screen (AID 1963580); also: nearly all actives have a fitted effect of over 45% in size
How it was run: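 Cytotoxicity counter screen: intracellular ATP measured by CellTiter-Glo luminescence in the same wells as the beta-lactamase reporter read, on HCT-116 p53RE-bla cells exposed 16 h at 37 C to compounds with rat liver microsomes and NADPH, each 0.5 mg/mL final.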

Measured: Potency

Chain of 5-hydroxytryptamine receptor 2A (Homo sapiens) (P28223 whole entry, looked up): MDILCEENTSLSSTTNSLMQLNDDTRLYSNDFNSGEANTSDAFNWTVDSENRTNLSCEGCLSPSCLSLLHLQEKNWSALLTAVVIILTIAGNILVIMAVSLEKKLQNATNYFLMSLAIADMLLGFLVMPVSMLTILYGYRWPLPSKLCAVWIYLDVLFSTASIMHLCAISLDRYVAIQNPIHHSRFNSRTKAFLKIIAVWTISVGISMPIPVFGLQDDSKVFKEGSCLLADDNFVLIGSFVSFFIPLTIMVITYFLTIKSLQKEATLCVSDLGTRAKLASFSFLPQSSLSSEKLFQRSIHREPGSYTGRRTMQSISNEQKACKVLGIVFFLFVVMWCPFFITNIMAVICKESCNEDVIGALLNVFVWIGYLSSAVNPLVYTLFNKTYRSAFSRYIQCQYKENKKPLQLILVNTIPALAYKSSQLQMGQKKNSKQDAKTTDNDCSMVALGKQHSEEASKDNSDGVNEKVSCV
Chain of Beta-2 adrenergic receptor (Homo sapiens) (P07550 whole entry, looked up): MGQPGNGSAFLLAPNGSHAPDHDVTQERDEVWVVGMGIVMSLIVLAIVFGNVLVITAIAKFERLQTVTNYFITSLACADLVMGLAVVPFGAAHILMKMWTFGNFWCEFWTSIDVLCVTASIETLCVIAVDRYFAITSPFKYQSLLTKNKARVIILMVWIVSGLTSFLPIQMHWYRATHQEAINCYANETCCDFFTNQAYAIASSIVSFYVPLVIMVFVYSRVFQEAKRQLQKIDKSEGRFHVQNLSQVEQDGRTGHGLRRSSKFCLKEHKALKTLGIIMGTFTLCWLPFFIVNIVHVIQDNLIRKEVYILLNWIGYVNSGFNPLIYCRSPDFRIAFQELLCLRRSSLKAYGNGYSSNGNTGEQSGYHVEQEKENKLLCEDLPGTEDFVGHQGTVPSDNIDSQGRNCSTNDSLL
Chain of KiSS-1 receptor (Homo sapiens) (Q969F8 whole entry, looked up): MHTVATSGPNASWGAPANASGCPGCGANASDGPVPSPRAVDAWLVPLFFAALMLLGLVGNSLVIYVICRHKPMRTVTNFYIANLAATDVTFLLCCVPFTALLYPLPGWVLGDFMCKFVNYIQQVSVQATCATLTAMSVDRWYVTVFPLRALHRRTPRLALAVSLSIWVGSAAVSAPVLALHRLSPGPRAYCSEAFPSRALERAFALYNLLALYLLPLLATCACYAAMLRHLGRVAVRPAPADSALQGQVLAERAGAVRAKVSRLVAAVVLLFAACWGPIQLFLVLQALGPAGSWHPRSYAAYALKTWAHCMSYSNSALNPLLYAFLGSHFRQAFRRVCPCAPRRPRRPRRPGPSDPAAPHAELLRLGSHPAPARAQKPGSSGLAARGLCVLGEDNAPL
Chain of Muscarinic acetylcholine receptor M1 (Homo sapiens) (P11229 whole entry, looked up): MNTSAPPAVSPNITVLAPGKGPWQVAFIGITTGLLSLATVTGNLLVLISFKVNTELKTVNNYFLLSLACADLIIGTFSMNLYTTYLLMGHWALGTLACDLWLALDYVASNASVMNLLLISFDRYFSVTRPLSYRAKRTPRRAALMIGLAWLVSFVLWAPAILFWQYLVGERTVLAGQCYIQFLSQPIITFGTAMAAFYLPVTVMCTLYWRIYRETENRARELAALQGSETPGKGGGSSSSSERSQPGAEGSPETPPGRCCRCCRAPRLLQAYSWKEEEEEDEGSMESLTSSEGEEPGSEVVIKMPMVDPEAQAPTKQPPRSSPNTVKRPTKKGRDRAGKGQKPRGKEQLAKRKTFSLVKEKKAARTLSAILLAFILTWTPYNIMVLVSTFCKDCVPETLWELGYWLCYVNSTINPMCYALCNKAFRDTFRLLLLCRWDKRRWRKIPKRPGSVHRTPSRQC
Chain of D(2) dopamine receptor (Homo sapiens) (P14416 whole entry, looked up): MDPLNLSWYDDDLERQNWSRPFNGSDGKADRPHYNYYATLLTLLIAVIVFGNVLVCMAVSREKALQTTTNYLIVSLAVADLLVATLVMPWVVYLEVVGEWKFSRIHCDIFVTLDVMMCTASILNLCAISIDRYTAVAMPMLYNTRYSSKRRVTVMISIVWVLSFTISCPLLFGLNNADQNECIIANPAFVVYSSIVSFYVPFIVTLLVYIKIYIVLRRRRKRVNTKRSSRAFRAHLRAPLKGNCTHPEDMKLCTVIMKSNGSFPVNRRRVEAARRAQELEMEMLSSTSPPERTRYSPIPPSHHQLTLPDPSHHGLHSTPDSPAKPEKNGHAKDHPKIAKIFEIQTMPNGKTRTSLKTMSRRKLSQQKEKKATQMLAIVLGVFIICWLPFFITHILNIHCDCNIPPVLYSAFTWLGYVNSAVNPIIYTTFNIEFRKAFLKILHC
Chain of Gonadotropin-releasing hormone receptor (Homo sapiens) (P30968 whole entry, looked up): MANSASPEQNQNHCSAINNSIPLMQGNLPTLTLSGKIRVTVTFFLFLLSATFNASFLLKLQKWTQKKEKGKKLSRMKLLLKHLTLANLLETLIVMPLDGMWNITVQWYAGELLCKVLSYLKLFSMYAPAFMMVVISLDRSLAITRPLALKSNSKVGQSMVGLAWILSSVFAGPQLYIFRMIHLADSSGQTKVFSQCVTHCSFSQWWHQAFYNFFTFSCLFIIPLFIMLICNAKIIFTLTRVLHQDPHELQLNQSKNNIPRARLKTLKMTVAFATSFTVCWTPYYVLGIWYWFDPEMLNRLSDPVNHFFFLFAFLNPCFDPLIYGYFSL

NC(=O)c1ncn([C@@H]2O[C@H](CO)[C@@H](O)[C@H]2O)n1
not listed: [14] | [15] | [16] | [17] | [18] | [19] | [20]
inactive: all other assays above

CC1=C(/C=C/C(C)=C/C=C/C(C)=C/C(=O)O)C(C)(C)CCC1
active: [1] 68.7 µM and 68.5 µM and 23.7 µM
not listed: [12] | [15] | [16] | [17] | [18] | [19] | [20]
inactive: all other assays above

CCCCC(C=O)CC (configuration not stated)
not listed: [5] | [8] | [14] | [19] | [20]
inactive: all other assays above

CC(=O)C(=O)O
not listed: [5]
inactive: all other assays above

CCC(O)OC(O)CC (configuration not stated)
not listed: [6] | [16]
inactive: all other assays above

C=Cc1ccc(C)cc1
not listed: [10] | [12] | [18] | [19]
inactive: all other assays above

O=C(OCc1ccccc1)c1ccc(O)cc1
active: [1] 68.6 µM and 13.3 µM | [15] 33.4 µM
not listed: [3] | [6] | [10] | [17]
inactive: all other assays above

O=C(OCc1ccccc1)c1ccccc1O
active: [1] 48.2 µM and 54.5 µM | [7] 45.8 µM
not listed: [5] | [11] | [12]
inactive: all other assays above
